The record followed here is PubChem BioAssay AID720648 (The Scripps Research Institute Molecular Screening Center, 2013).

Hit rate of the full screen: of about 370,000 compounds, about 3,100 (0.84%) were called active. This excerpt belongs to a sample that is enriched for actives. Values without a mark were called inactive.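 Rule for the calls: active = inhibition above the mean of compounds lying between control limits plus 3 SD, set per campaign (cut at about 8.5% in these data); inactive = the rest.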

In the test the target is Disintegrin and metalloproteinase domain-containing protein 17 (Homo sapiens) (UniProt P78536). The test is described as follows: ADAM17 inhibitors, primary screen, biochemical, QFRET (AID 720648).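 Note: 0% = DMSO-only wells as the low control.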 Particulars: recombinant ADAM17, EDANS/DABCYL FRET peptide cleavage; at 6.95 µM; hits give high values.
Disintegrin and metalloproteinase domain-containing protein 17 (Homo sapiens), sequence (P78536 215-824 limits assumed): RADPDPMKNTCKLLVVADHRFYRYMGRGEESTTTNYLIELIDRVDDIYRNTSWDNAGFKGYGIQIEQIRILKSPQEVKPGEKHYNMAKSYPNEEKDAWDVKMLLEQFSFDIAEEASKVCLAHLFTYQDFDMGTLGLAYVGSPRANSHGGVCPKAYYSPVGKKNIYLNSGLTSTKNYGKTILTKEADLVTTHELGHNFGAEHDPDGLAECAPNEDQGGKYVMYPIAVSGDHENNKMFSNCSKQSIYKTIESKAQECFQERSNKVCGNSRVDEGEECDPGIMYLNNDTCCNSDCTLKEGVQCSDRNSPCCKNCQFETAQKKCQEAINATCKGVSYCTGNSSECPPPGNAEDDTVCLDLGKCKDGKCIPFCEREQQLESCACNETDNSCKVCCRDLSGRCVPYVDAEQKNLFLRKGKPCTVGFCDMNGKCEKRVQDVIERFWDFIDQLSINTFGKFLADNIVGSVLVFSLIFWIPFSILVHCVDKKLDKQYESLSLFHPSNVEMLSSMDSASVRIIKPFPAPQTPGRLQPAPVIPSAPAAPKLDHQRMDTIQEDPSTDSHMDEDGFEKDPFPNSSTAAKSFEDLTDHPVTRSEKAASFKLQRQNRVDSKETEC
Take `COc1ccc(C(N)c2csc(NC(=O)Nc3cccc(C(F)(F)F)c3)n2)cc1` (stereo not drawn): the inhibition is 13.7% (active).
Take `C=CCN1C(=O)[C@@H](CC(=O)N2CCN(C(=O)OCC)CC2)[C@]2(C(=O)OCC)CCCCC/C=C/12`: the inhibition was -4.2%.
`O=C(CN1CCN(c2ncc(C(F)(F)F)cc2Cl)CC1)Nc1ccc2c(c1)OCO2`: the inhibition is -4.94%.
For the compound `COc1cccc(NC(=O)C2C(c3ccccc3)C2(Cl)Cl)c1` (stereo not drawn), the inhibition was 9.55% (active).
For the compound `Cc1ccc(-n2c(Cc3cccs3)nnc2SCC(=O)OC(C)C)cc1`, the inhibition is -0.84%.
For `CCn1c(SCC(C)=O)nc2sc3c(c2c1=O)CCCC3`, the inhibition is -1.68%.
As to `C[C@@H]1COc2cccc(N3CCCC3)c2S(=O)(=O)N1C`, the inhibition was -5.16%.
For the compound `COc1ccc(CNS(=O)(=O)c2cc(-c3cc(C)no3)ccc2C(C)C)cc1`, the inhibition was 3.19%.
For the compound `CC(C)Oc1cc(F)ccc1-c1cc(C(=O)Nc2ccc(F)cc2)[nH]n1`, the inhibition was 2.41%.
For `COc1ccc([N+](=O)[O-])cc1NCC(=O)c1ccc(C)cc1`, the inhibition was 0.13%.
For the compound `O=C(CSc1nnc(COc2ccccc2)n1-c1ccc(Cl)cc1)Nc1ccc2c(c1)OCO2`, the inhibition was 1.36%.
The figure for `Cc1ccc(OCCOc2cccc(/C=N/NC(N)=O)c2)cc1` is -1.45%; for `COc1ccc(C(=O)Nc2ccc3nc(N4CCCCC4)cc(C)c3c2)cc1OC` it is -7.57%; for `CCCC1CCC2(CCCN2CCOC(=O)NCc2ccccc2)CC1` (stereo not drawn) it is -6.91%.
On to `C[C@H](C(=O)N(C)c1ccccc1)[C@@H](O)c1ccc(Cl)cc1`, for which the inhibition was -3.74%.
`COC(=O)C12C=C3CC(c4ccccc4)=C3C(=O)N1Cc1[nH]c3ccccc3c1C2` (stereo not drawn): the inhibition was -5.87%.
As to `COc1ccccc1C(=O)NCC(=O)NCCSc1ccc(Br)cc1`, the inhibition is 2.38%.
As to `O=C(CSc1nc2ccccc2n1Cc1ccccc1Cl)N/N=C\c1c[nH]c2ccccc12`, the inhibition was 4.92%.
Take `COc1ccc(CCN(C(=O)COc2ccccc2)c2nc(-c3ccccc3)cs2)cc1OC`: the inhibition is 9.24% (active).
With `COc1ccccc1CC1(C)C(=O)Nc2ccc(OC(F)(F)F)cc21` (stereo not drawn), the inhibition was 6.39%.
On to `C=CC[C@@H](Cc1ccc(F)cc1)C(=O)OC[C@H]1CCCN1C(=O)[C@H](CC=C)CC(=O)N(CCO)Cc1ccccc1`, for which the inhibition was 1.4%.
For `O=C1[C@H]2[C@@H](c3ccc(C(F)(F)F)cc3)N[C@]3(CCCN(Cc4ccc(Cl)cc4)C3=O)[C@H]2C(=O)N1Cc1ccccc1`, the inhibition is 6.3%.
Regarding `O=C(CN1CCN(c2nc(-c3ccccc3)cs2)CC1)NCc1ccc2c(c1)OCO2`, the inhibition is 11.7% (active).
On to `CCCCCN1CCCCC(NC(=O)C(C)CCC)C1=O` (stereo not drawn), for which the inhibition was -3.79%.
`CC(C)(C)OC(=O)N1CCC(NC(=O)c2[nH]cnc2C(=O)N[C@@H](Cc2ccccc2)C(=O)OCc2ccccc2)CC1`: the inhibition is 14.3% (active).
To `CN(C)S(=O)(=O)c1cccc(NC(=O)COC(=O)c2cc(=O)[nH]c(=O)[nH]2)c1` belongs 0.24%; to `Oc1ccc(/C=C/c2c(F)cccc2F)c2cccnc12`, -0.42%; to `Cc1ccc2[nH]cc(CCNC(=O)C3CCCCC3)c2c1`, 0.5%.
In the case of `CN(CC(=O)Nc1ccc(S(=O)(=O)N2CCCC2)cc1)Cc1ccc(Cl)c(Cl)c1`, the inhibition was 4.22%.
In the case of `CCOC(=O)c1cccc(NC(=O)CN(c2ccc(C)cc2)S(=O)(=O)c2c(C)noc2C)c1`, the inhibition is 7.3%.
As to `CNC(=O)c1[nH]cnc1C(=O)N[C@@H](CC(C)C)C(=O)OCc1ccccc1`, the inhibition was 1.89%.
For the compound `CC(C)(C)OC(=O)CNC(=O)c1[nH]cnc1C(=O)N[C@@H](Cc1ccccc1)C(=O)OCc1ccccc1`, the inhibition was 11.2% (active).
To `COc1ccc(F)cc1S(=O)(=O)N1CCCCC1` belongs -4.65%; to `Cc1cccc([C@@H]2[C@@H]3C(=O)N(Cc4ccccc4)C(=O)[C@@H]3[C@]3(Cc4ccc(Cl)cc4)C(=O)N(c4cccc(Cl)c4)C(=O)N23)c1`, 1.28%; to `Cc1cccc(C(=O)Nc2c(-c3ccc(F)cc3)nc3ncccn23)c1`, -94.5%.
For `COc1ccc(/C=C/C(=O)OCC(=O)N2CCN(S(=O)(=O)c3ccc(C)cc3C)CC2)cc1OC`, the inhibition is -6.61%.
As for `CCCn1nc(C(=O)NNC(=O)CSCC(=O)Nc2cc(C)on2)c2ccccc2c1=O`, the inhibition is 11.3% (active).
In the case of `CN(C)S(=O)(=O)c1cccc(NC(=O)COC(=O)C2(c3ccccc3F)CCCC2)c1`, the inhibition is 14.4% (active).
Regarding `C=CCN1C(=O)[C@@H](CC(=O)NCCCCc2ccccc2)[C@]2(C(=O)OCC)CCCCC/C=C/12`, the inhibition was 3.44%.
As for `CCOC(=O)C(=O)N(Cc1ccccc1)c1ccccc1C(=O)Nc1cc(OC)ccc1OC`, the inhibition was 4.35%.
Turning to `O=[N+]([O-])c1ccc(N2CCN(S(=O)(=O)c3ccc4ccccc4c3)CC2)cc1NCc1ccco1`, the inhibition is -3.62%.
On to `O=C(Nn1c(SCc2ccc([N+](=O)[O-])cc2)nc2ccccc2c1=O)c1ccc(F)cc1`, for which the inhibition is 8.99% (active).
To `Cc1cccc(N2C(=O)N3[C@H](c4ccc(F)cc4)[C@@H]4C(=O)N(C5CCCCC5)C(=O)[C@@H]4[C@]3(Cc3ccccc3)C2=O)c1` belongs 1.18%.
In the case of `CCOC(=O)C1(Cc2ccccc2)CCN(Cc2cn(C(C)=O)c3ccccc23)CC1`, the inhibition is -0.16%.
`CCOc1cc(C(=S)N2CCOCC2)ccc1OS(=O)(=O)c1ccc(Br)cc1`: the inhibition is -3.87%.
For the compound `CC(C)CNc1cccc2c1S(=O)(=O)N(Cc1cn(Cc3ccc(Cl)cc3)nn1)Cc1ccccc1O2`, the inhibition is -4.11%.
In the case of `N#CCC[C@H]1CC[C@]2(CCCN(Cc3ccc(Cl)cc3)C2)O1`, the inhibition is -4.85%.
Take `CCC(Oc1ccccc1C)C(=O)Nc1ccc(S(=O)(=O)Nc2cc(C)on2)cc1` (stereo not drawn): the inhibition was -4.21%.
For `O=C(Nc1ccccc1C(=O)NCCCn1ccnc1)c1ccc(Cl)cc1Cl`, the inhibition is 2.53%.
As to `COC(CNC(=O)[C@H](Cc1ccccc1)NC1(C(=O)NC2CCCCC2)CCCCC1)OC`, the inhibition was -1.27%.
Turning to `CN(C)[C@H]1CCN(c2cccc3c2S(=O)(=O)N2CC[C@H](C2)O3)C1`, the inhibition was -2.38%.
`CCCCN1CCN(C(=O)c2ccc3c(c2)NC(=O)C(C)(C)O3)CC1`: the inhibition was 1.41%.
With `C=CCN1C(=O)[C@@H](CC(=O)NCCCOCCCC)[C@]2(C(=O)OCC)CCCCC/C=C/12`, the inhibition was -0.06%.
As to `CCOc1ccccc1C1CC(c2cccc(NS(C)(=O)=O)c2)=NN1C(=O)c1ccccc1` (stereo not drawn), the inhibition is 12.6% (active).
Regarding `Cc1onc(C(=O)NN)c1-c1csc(COc2ccccc2)n1`, the inhibition was 9% (active).
With `CCSc1nnc(SCC(=O)NNC(=O)c2ccccc2F)s1`, the inhibition was -2.03%.
`CCC(C)(C)c1ccc(Oc2ccc(NC(=O)COC(=O)C3=COCCO3)cc2)cc1`: the inhibition is 15.7% (active).
Take `O=C(NCCCn1ccnc1)Nc1ccc(Cl)cc1Cl`: the inhibition is -2.99%.
Consider `Cc1ccc(-n2c(SCC(=O)Nc3cccc4ccccc34)nnc2-c2ccccn2)cc1`, for which the inhibition was 0.17%.
Turning to `Nc1[nH]c(/C=C2/CCCCC2n2[nH]c(=O)n(-c3ccccc3)c2=O)c(Cc2ccccc2)[n+]1Cc1ccccc1` (stereo not drawn), the inhibition is -3.48%.
The figure for `CCOC(=O)[C@@]12CCC3=C1N(CCC3)C(=O)[C@H](CC(=O)N1CCN(C(=O)c3ccco3)CC1)C2` is -6.34%; for `N#Cc1ccc(OC[C@@H](O)CN2CCC(C(O)(c3ccccc3)c3ccccc3)CC2)c(F)c1` it is 0.92%.
The figure for `COc1ccc(CN2C/C(=C/c3ccccc3)N3C(=O)C[C@@H](c4ccccc4)N=C23)c(OC)c1` is 4.01%; for `C[C@H](C(=O)N(C)c1ccccc1)[C@@H](O)c1ccc2ccccc2c1` it is -5.59%; for `Cc1ccc(S(=O)(=O)NCCSc2ccccc2)cc1[N+](=O)[O-]` it is 10.7% (active).
`O=C1CC[C@@H](COc2ccc3[nH]cc(-c4ccccc4)c3c2-c2ccccc2)N1`: the inhibition was -1.86%.
To `C=C(C)C#CC(Cc1ccccc1)N(CC1CC1)/C(N)=N/C(=O)OCc1ccccc1` (stereo not drawn) belongs -26.4%; to `CC(C)CNS(=O)(=O)CC1NCCc2ccccc21` (stereo not drawn), -3.23%; to `COCCNC(=O)C(c1ccc(C)o1)N(Cc1ccccc1)C(=O)Cn1nnc2ccccc21` (stereo not drawn), 9.14% (active).
The figure for `CCOc1ccc2nc(Cl)c(C3CC(c4ccccc4)=NN3C(=O)c3cccs3)cc2c1` (stereo not drawn) is -2.13%; for `O=S1(=O)c2c(cccc2N2CC[C@H](O)C2)O[C@@H]2CCN1C2` it is -10.8%.
In the case of `CCCNC(=O)C1CC(=O)N(c2ccc(OCc3ccccc3)cc2)C1` (stereo not drawn), the inhibition was -1.62%.
The figure for `CC1(C(=O)NCc2ccc3c(c2)OCO3)CCN1C(=O)Cc1cccc2ccccc12` (stereo not drawn) is -3.18%.
To `Nn1c(SCC(=O)Nc2ccc(S(N)(=O)=O)cc2)nnc1-c1n[nH]c2c1CCC2` belongs -1.11%; to `CC(=O)Nc1ccc(OC[C@@H](O)CN2CCC(C(O)(c3ccccc3)c3ccccc3)CC2)cc1`, 2.29%; to `C/C(Cl)=C\Cn1c(Nc2cccc(C)c2)nc2c1c(=O)n(C)c(=O)n2C`, 1.3%.
To `CCn1c(Cc2cccs2)nnc1SCC(=O)c1ccc(C)cc1` belongs 9.16% (active); to `O=S1(=O)c2ccc(Br)cc2OC[C@H](Cc2ccccc2)N1Cc1cn(Cc2ccccc2)nn1`, -10.2%.
Regarding `COC(=O)[C@]12C[C@H](CC(=O)NCc3ccccc3)C(=O)N(CCC3=CCCCC3)C1=C[C@H](C(C)C)O[C@@H]2C1CC1`, the inhibition was 6.48%.
With `COC(=O)C[C@@H]1CC[C@H]2[C@@H](COc3ccc(NS(=O)(=O)CC(F)(F)F)cc3C(=O)N2C)O1`, the inhibition was -6.55%.
For the compound `CC1CCN(c2ccc(C(=O)O)cc2NS(=O)(=O)c2ccc(Br)s2)CC1`, the inhibition was -2.39%.
For `CCCn1nc(C(=O)NNC(=O)CCOc2ccccc2OCC)c2ccccc2c1=O`, the inhibition is -0.01%.
The figure for `C[C@H](NC(=O)c1nc[nH]c1C(=O)NCC(=O)OC(C)(C)C)c1ccccc1` is -0.12%.

By inhibition is commonly meant the relative decrease from the control value, in per cent.
